Compounds with a hit are over-represented: about 2.2% of the library has one in this group of screens.
TWEAK-Fn14 inh – TWEAK-Fn14 signaling inhibition. TWEAK-stimulated Fn14 reporter cells, luciferase luminescence, 8 h. AID 1159606. inhibition, % at 10 µM. 360,000 tested, 2% active; in the data active means inhibition above about 50%
HSP90 inh – blocks HSP90-mediated luciferase refolding in reticulocyte lysate | inhibition, % at 5.6 µM | 290,000 tested, 0.91% active | Rabbit reticulocyte lysate, luciferase refolding luminescence, 3 h;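 active means inhibition above the screen-wide mean plus 3 SD, computed separately per campaign, cut at about 16% in these data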;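 further: inhibitors lower the luminescence because luciferase stays unfolded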
LGR2 inh – blocks bursicon-induced cAMP signaling via Drosophila LGR2 | HEK293 LGR2, CRE-luciferase, bursicon-stimulated, 4 h | inhibition, % at 9.99 µM | 380,000 tested, 0.35% active | AID 720647;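 active means drop in luminescence signal, shown as inhibition above about 50% in the replicate tests, limit read from the data, passing the limit was not always enough; inconclusive means probably only some replicates passing the limit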;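 further: agonist challenge used bursicon conditioned medium at about half maximal strength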
TROY NFkB inh – inhibitors of TROY-dependent NF-kB signaling; Q293 LMP1-TROYcd NF-kB luciferase reporter, 4 h; inhibition, % at 10 µM; 360,000 tested, 0.98% active; AID 1347056;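 active means compounds whose plate-normalised and pattern-corrected inhibition of the luciferase reporter signal at the single screening dose is 50% or more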
Hits are given with their value; . = inactive; ? = inconclusive; / = not tested or not shown.

SMILES	TWEAK-Fn14 inh	HSP90 inh	LGR2 inh	TROY NFkB inh
O=C(Nc1cccc(Br)c1)c1ccc(Cl)c(S(=O)(=O)N2CCOCC2)c1	77	.	.	.
CCOC(=O)c1c(NC(=O)/C=C\C(=O)O)sc(C)c1-c1ccccc1	.	.	.	.
N#CCn1nnc(-c2ccc3c(c2)OCO3)n1	.	.	/	.
O=C(Nc1ccccc1)c1nc[nH]c1C(=O)NCCCCCCNC(=O)c1[nH]cnc1C(=O)Nc1ccccc1	69	/	/	.
CCc1ccc(NC(=S)/N=C(\N)Nc2nc(C)c3cc(CC)ccc3n2)cc1	57	.	.	.
COc1ccc(OCc2n(CC(=O)OC3CC(C)CCC3C(C)C)c3ccccc3[n+]2C)cc1 (stereo not drawn)	.	.	.	.
O=C(C[C@@H]1C[C@H]2c3cc(NC(=O)c4ccc5c(c4)OCO5)ccc3O[C@H]2[C@@H](CO)O1)NCc1ccc(Oc2ccccc2)cc1	/	/	53	/
CC(C)c1ccc2[nH]c(O)c(N=NC(=O)c3cccc(S(=O)(=O)N4CCCCC4)c3)c2c1	55	.	.	.
COc1ccc(-c2cc(=O)oc3cc(OC(=O)C4CCCCC4)ccc23)cc1	53.9	.	.	.
C[C@@H]1CN([C@@H](C)CO)C(=O)Cc2cc(NS(=O)(=O)c3ccc(Cl)cc3)ccc2O[C@H]1CN(C)S(=O)(=O)c1ccccc1	/	/	.	/
C[C@H]1CN([C@@H](C)CO)S(=O)(=O)c2ccc(Br)cc2O[C@@H]1CN(C)C(=O)c1cnccn1	/	/	.	/
CC1(C)CC(=O)C(C2C3=C(CC(C)(C)CC3=O)Oc3ccccc32)C(=O)C1 (stereo not drawn)	.	.	.	.
CC(=O)Oc1ccc(C(=O)O)cc1OC(C)=O	.	.	.	.
Nc1nccc(SCc2ccc(Cl)cc2Cl)n1	57	/	.	.
CCOC(=O)C(=Cc1ccc(-n2ccnc2)cc1)C(=O)OCC	95.9	.	.	63.8
C[C@H](CO)N1C[C@H](C)[C@H](CN(C)C(=O)C2CCCCC2)OCCCC[C@H](C)Oc2ccc(NC(=O)Nc3cccc4ccccc34)cc2C1=O	/	/	.	/
C[C@@H]1CN([C@H](C)CO)C(=O)c2cc(-c3ccccc3)cnc2O[C@H]1CN(C)Cc1ccccc1	/	/	.	/
NS(=O)(=O)c1ccc(N2N=C(c3ccccc3)CC2c2ccccc2Br)cc1 (stereo not drawn)	.	/	.	.
C[C@@H]1CN([C@@H](C)CO)S(=O)(=O)c2ccc(C3=CCCCC3)cc2O[C@@H]1CN(C)C	/	/	.	/
CCOc1ccc(N(CC(=O)OC)S(=O)(=O)c2ccc3c(c2)n(C)c(=O)c(=O)n3C)cc1	80	.	.	.
COc1cccc(F)c1C(C[N+](=O)[O-])c1c(N)n(C)c(=O)n(C)c1=O (stereo not drawn)	58	.	64	.
Fc1ccc(-c2nc3n(n2)Cc2ccccc2-3)cc1	58.2	.	/	.
O=C(c1cccnc1)N1CC2(C1)[C@@H](c1ccccc1)[C@@H](CO)N2Cc1cccnc1	/	/	.	/
CC1=NC(=O)C(N=Nc2cccc(C(=O)O)c2)N1c1ccccc1 (stereo not drawn)	.	17	/	.
CC(C)CCN1C(=O)c2ccc(C(=O)Nc3ccc(Br)cc3C(=O)O)cc2C1=O	.	.	.	58
SMILES	TWEAK-Fn14 inh	HSP90 inh	LGR2 inh	TROY NFkB inh
COc1ccccc1CNc1nc2cc(-c3ccc(OC)c(OC)c3)sc2c(=O)n1C	77	/	.	.
O=C(CCN1C(=O)S/C(=C\c2ccccc2)C1=O)N1CCCCC1	.	.	.	.
Cc1cc(=O)n2c3ccccc3n(CC(O)CN3CCN(Cc4ccccc4)CC3)c2c1C#N (stereo not drawn)	.	.	.	.
Cc1cc(C2=NNC(=NC3CC3)SC2)c(C)n1Cc1ccco1	61	.	/	.
C[C@@H]1CN([C@H](C)CO)C(=O)c2cc(NC(=O)Cn3cnnn3)ccc2O[C@@H]1CN(C)S(=O)(=O)c1ccccc1	/	/	.	/
CC(C)(C)C(=O)/C(=C/c1ccncc1)n1cncn1	83	.	79	51
COn1c(-c2ccccc2)nc2c1CCc1c-2no[n+]1[O-]	.	.	/	.
O=C(Nc1ccc2c(c1)OCCO2)c1ccc(Br)cc1	.	.	.	.
Cc1cc(C)nc(CCNC(=O)c2cc(COc3ccc(F)cc3Cl)on2)n1	.	.	.	76.2
Cc1ccc(NC(=O)CN2C(=O)C3CCCCN3C(=O)c3ccccc32)cc1 (stereo not drawn)	53	.	.	/
CCCCn1c(-c2ccncc2)nc2c1c(=O)[nH]c(=O)n2CC(C)C	76.4	.	.	/
CCOC(=O)c1ccc(-n2c(CN3CCC(C(N)=O)CC3)nc3ccc([N+](=O)[O-])cc3c2=O)cc1	.	.	.	54.7
C/C=C/c1ccc([C@H]2[C@@H](CNCC)N(c3nc(C)c(C)s3)[C@H]2CO)cc1	/	/	.	/
COc1ccc(-c2nnc(SCC(=O)c3ccc(C)o3)o2)cc1	.	.	.	.
Cn1c(NCc2ccco2)nc2c1c(=O)n(Cc1ccc(Cl)c(Cl)c1)c(=O)n2C	50	.	/	.
Cc1cccc(Nc2nc(-c3c(C)nc4ccccn34)cs2)c1	65.9	.	/	.
COC(=O)c1cccc(NC(=O)c2ccc3c(c2)C(=O)N(CC2CCCO2)C3=O)c1 (stereo not drawn)	.	.	/	.
Cc1cc(=O)n2c3ccccc3n(CC(O)CN3CCN(CCO)CC3)c2c1C#N (stereo not drawn)	68	.	.	.
COc1ccc(/C=C/c2nc(N)nc(-c3ccccc3O)n2)cc1OC	55	.	.	.
Cn1c(=O)oc2cc(S(=O)(=O)N3CCCC(C(=O)NCCN4CCOCC4)C3)ccc21 (stereo not drawn)	.	30	.	.
CC(=O)c1ccc2c(c1)CC1(C2)Cc2cc3c(cc2C1)C(=O)CC3 (stereo not drawn)	56.5	/	.	51.2
CC(=O)N1CCCc2cc(S(=O)(=O)N3CCCC(C(=O)N4CCN(c5ccccc5)CC4)C3)ccc21 (stereo not drawn)	.	.	.	.
c1nc(C2CCCCC2)cc2cc3c(cc12)OCO3	.	/	.	.
CC(=O)Nc1ccc2c(c1)C(=O)N(C)[C@@H]1CC[C@@H](CC(=O)NCc3ccc(Cl)cc3)O[C@H]1CO2	/	/	.	/
Cc1cccc(S(=O)(=O)N[C@H]2CC[C@H](CCNC(=O)c3cnccn3)O[C@H]2CO)c1	/	/	.	/
SMILES	TWEAK-Fn14 inh	HSP90 inh	LGR2 inh	TROY NFkB inh
O=C1C(=O)N(CCN2CCOCC2)C(c2ccccn2)/C1=C(/O)c1ccccc1 (stereo not drawn)	62.7	.	/	.
Cn1c(=NC(=O)c2ccccc2[N+](=O)[O-])sc2cc(S(C)(=O)=O)ccc21	51	.	.	.
Clc1cccc(Cl)c1C1Nc2cccc3cccc(c23)N1	.	.	.	.
CCN(C(=O)CC(C)C)c1nnc(Cn2nnc3ccccc32)s1	.	.	.	.
C[C@H](CO)N1C[C@H](C)[C@@H](CN(C)S(=O)(=O)c2cccs2)OCCCC[C@H](C)Oc2ccc(NS(=O)(=O)c3ccc(F)cc3)cc2C1=O	/	/	.	/
COCC(=O)Nc1ccc2c(c1)C(=O)N(C)C[C@@H](OC)[C@H](C)CN(CC1CC1)[C@@H](C)CO2	/	/	.	/
N#C[C@H]1[C@H](c2ccccc2-c2ccccc2F)[C@H](CO)N1C(=O)C1CCC1	/	/	.	/

Source: PubChem
